Here are results for 16 molecules from PubChem BioAssay (NCATS).

Results filed as inconclusive are left out. Activity calls are given as the source filed them. Calls follow the shape of the dose curve; as a rule, active = well fitted inhibition curve with a large enough effect; inconclusive = small, poorly fitted or top-dose-only effect; inactive = flat fitted curve, though single readings scatter.

What all share (experiment): qHTS profiling for inhibitors of Plasmodium falciparum proliferation (AID 504749); also: nearly all actives have a fitted effect of over 60% in size
Details in all cases: P. falciparum in erythrocytes, SYBR Green DNA, 72 h; series mostly up to 28.7 µM
(In general: Quantitative high-throughput screening tests each substance at several concentrations.)

One experiment deals with C2A. In outline: (§1)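 In a 72 h erythrocytic culture (37 C, humidified, 5% CO2) at 2.5% hematocrit and 0.3% starting parasitemia, compounds were tested; SYBR Green I in detergent lysis buffer stained parasite DNA overnight.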
The subject of a further experiment is CP191. In outline:
as §1

In the next experiment the test system is CP192. The method, boiled down:
as §1

A further experiment deals with CP194. In outline: as §1
The next experiment has as its system 7G8. The method, boiled down:
as §1

Another experiment has as its system AA1029. In outline:
as §1

In another experiment the test system is AS120. The method, boiled down: as §1
The test system of another experiment is ATS189. In outline:
as §1

Another experiment concerns ATS95. The method, boiled down:
as §1

The test system of another experiment is CP185. The method, boiled down: as §1
Potency is read from the fitted curve at half-maximal effect.

In the case of `CC(C)(C)NC(=O)[C@H]1CN(Cc2cccnc2)CCN1C[C@@H](O)C[C@@H](Cc1ccccc1)C(=O)N[C@H]1c2ccccc2C[C@H]1O`, the Potency was 10000 nM (active) in the experiment with C2A, 8910 nM (active) with CP191, 10700 nM (active) in the experiment on CP192 and 15100 nM (active) with CP194.
In the case of `CN1c2cc(O)c(N=NC(N)=O)cc2CC1S(=O)(=O)O` (stereo not drawn), the Potency entry with 7G8, in the experiment with AA1029, in the experiment on AS120, in the experiment with ATS189, with ATS95 and with C2A was “inactive” each time. For the same molecule, the Potency result in the experiment on CP185, in the experiment with CP191, with CP192 and in the experiment on CP194 was “inactive” each time.
Regarding `COc1cc(C(=O)NS(=O)(=O)c2ccccc2C)ccc1Cc1cn(C)c2ccc(NC(=O)OC3CCCC3)cc12`, in the experiment with 7G8, the Potency was 12600 nM (active). For the same molecule, the Potency result in the experiment on AA1029, in the experiment on AS120, with ATS95, in the experiment with C2A, in the experiment on CP185 and with CP191 was “inactive” throughout. The Potency entry in the experiment with CP192 is “inactive”.
Turning to `O=c1[nH]c(=O)n(C2CCCO2)cc1F` (stereo not drawn), the Potency result in the experiment with 7G8, with AA1029, in the experiment on AS120, in the experiment on ATS189, in the experiment with ATS95 and in the experiment on C2A was “inactive” each time. The Potency entry in the experiment on CP185, in the experiment on CP191, with CP192 and in the experiment on CP194 was “inactive” each time.
`CC[C@H]1CN2CCc3cc(OC)c(OC)cc3[C@H]2C[C@@H]1C[C@@H]1NCCc2cc(OC)c(OC)cc21`: the Potency in the experiment on 7G8 was 126 nM (active); with AA1029, 316 nM (active); in the experiment with AS120 it was 316 nM (active); with ATS189, 708 nM (active); in the experiment with ATS95, 282 nM (active); in the experiment with C2A, 224 nM (active). Besides, the Potency with CP185 was 316 nM (active); in the experiment on CP192, 536 nM (active); with CP194, 601 nM (active).
Regarding `Nc1ccn([C@@H]2CS[C@H](CO)O2)c(=O)n1`, the Potency entry in the experiment on 7G8, in the experiment with AA1029, with AS120, in the experiment on ATS189, in the experiment on ATS95 and with C2A was “inactive” in each case. In addition, the Potency entry in the experiment on CP185, in the experiment on CP191, with CP192 and in the experiment on CP194 was “inactive” throughout.
As for `C[C@H]1C[C@@H]2[C@@H]([C@@H](O)C[C@@]3(C)[C@H]2CC[C@]3(O)C(=O)CO)[C@@]2(C)C=CC(=O)C=C12`, the Potency entry in the experiment on 7G8, in the experiment with AA1029, with AS120, in the experiment on ATS189, in the experiment with ATS95 and in the experiment on C2A was “inactive” in each case. Besides, the Potency entry with CP185, in the experiment on CP191, with CP192 and in the experiment with CP194 was “inactive” in each case.
Turning to `COC(=O)C1=C(C)NC(C)=C(C(=O)OCCN2CCN(C(c3ccccc3)c3ccccc3)CC2)C1c1cccc([N+](=O)[O-])c1` (stereo not drawn), the Potency in the experiment with 7G8 is 1410 nM (active); with AA1029 it was 2240 nM (active); in the experiment on AS120, 2000 nM (active); with ATS189, 1580 nM (active); in the experiment with ATS95, 2510 nM (active); in the experiment on C2A it was 3550 nM (active). Besides, the Potency in the experiment on CP185 was 4470 nM (active); in the experiment with CP191, 3160 nM (active); in the experiment with CP192, 4780 nM (active); in the experiment on CP194, 5360 nM (active).
As for `CCC1=C[C@@H]2CN(C1)Cc1c([nH]c3ccccc13)[C@@](C(=O)OC)(c1cc3c(cc1OC)N(C)[C@@H]1[C@@](O)(C(=O)OC)[C@H](OC(C)=O)[C@]4(CC)C=CCN5CC[C@]31[C@@H]54)C2`, the Potency in the experiment with 7G8 is 2240 nM (active); in the experiment on AA1029, 1580 nM (active); in the experiment on AS120, 1410 nM (active); in the experiment on ATS189, 1780 nM (active); with ATS95, 2000 nM (active); with C2A, 1260 nM (active). The Potency is 3160 nM (active) in the experiment on CP185, 3980 nM (active) in the experiment on CP191, 4260 nM (active) in the experiment on CP192 and 3380 nM (active) with CP194.
Regarding `CC1(C)O[C@@H]2C[C@@H]3[C@H]4C[C@@H](F)C5=CC(=O)C=C[C@]5(C)[C@@]4(F)[C@@H](O)C[C@]3(C)[C@]2(C(=O)CO)O1`, the Potency entry with AA1029, in the experiment on AS120, in the experiment with ATS189, in the experiment on ATS95, with C2A and with CP185 was “inactive” each time. For the same molecule, the Potency entry in the experiment on CP191 is “inactive”. Further, the Potency with CP194 was 15100 nM (active).
In the case of `O=C(O)CO.[NH2-].[NH2-].[Pt+2]`, the Potency entry in the experiment on 7G8, with AA1029, in the experiment with AS120, with ATS189, with ATS95 and in the experiment on C2A was “inactive” in each case. Also, the Potency result with CP185, with CP191, in the experiment on CP192 and with CP194 was “inactive” each time.
As to `Nc1ccn([C@@H]2O[C@H](CO)[C@H](O)C2(F)F)c(=O)n1`, the Potency with 7G8 is 2820 nM (active); in the experiment on AA1029, 1580 nM (active); with AS120 it was 3550 nM (active); with ATS189, 3980 nM (active); with ATS95, 5620 nM (active); with C2A it was 3980 nM (active). The Potency in the experiment with CP185 is 5620 nM (active); in the experiment on CP191, 1410 nM (active); with CP192 it was 6010 nM (active); in the experiment on CP194, 6750 nM (active).
Regarding `Nc1ccc(S(=O)(=O)Nc2ncccn2)cc1`, the Potency result in the experiment with 7G8, with AA1029, in the experiment with AS120, in the experiment with ATS189, in the experiment on ATS95 and in the experiment on C2A was “inactive” in each case. The Potency result in the experiment on CP185, in the experiment with CP191, in the experiment on CP192 and in the experiment on CP194 was “inactive” in each case.
For `CC=CC1=C(C(=O)O)N2C(=O)[C@H](NC(=O)[C@H](N)c3ccc(O)cc3)[C@@H]2SC1`, the Potency entry with 7G8, in the experiment on AA1029, in the experiment with AS120, with ATS189, with ATS95 and with C2A was “inactive” in each case. For the same molecule, the Potency entry in the experiment on CP185, in the experiment on CP191, in the experiment on CP192 and in the experiment with CP194 was “inactive” throughout.
In the case of `COC(=O)C[C@](O)(CCCC(C)(C)O)C(=O)O[C@@H]1C(OC)=C[C@]23CCCN2CCc2cc4c(cc2[C@H]13)OCO4`, the Potency in the experiment with 7G8 was 11.2 nM (active); in the experiment with AA1029, 25.1 nM (active); in the experiment on AS120, 15.8 nM (active); in the experiment with ATS189, 31.6 nM (active); in the experiment on ATS95 it was 28.2 nM (active); in the experiment with C2A, 22.4 nM (active). The Potency in the experiment with CP185 is 35.5 nM (active); with CP191, 28.2 nM (active); in the experiment on CP192 it was 26.9 nM (active); with CP194, 37.9 nM (active).
As for `COc1c(N2C[C@@H]3CCCN[C@H]3C2)c(F)cc2c(=O)c(C(=O)O)cn(C3CC3)c12`, the Potency entry in the experiment with AA1029, with AS120, in the experiment on ATS189, in the experiment with ATS95, in the experiment with C2A and with CP185 was “inactive” throughout. The Potency entry in the experiment on CP191, in the experiment on CP192 and in the experiment on CP194 was “inactive” each time.
